Experimental data: PubChem BioAssay
The source made the active and inactive calls.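 How the source made its calls: active means thallium flux through the channel raised or lowered by more than 3 SD from vehicle-only wells, actives on both sides; inactive means the rest.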

Key:
Test in all cases: BK channel mutant inhibitors and activators – cell-based, U2OS BacMam, thallium flux, beta subunits, selectivity assay, profiling panel (AID 1259406);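 further: initial slope of Thallos dye fluorescence rise after thallium is added; log ratio against the mean of 0.3% DMSO vehicle wells on the same plate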
F380Y/beta2Delta = details: U2OS BacMam BK variants, at 30 µM
F380Y/beta4 = details: U2OS BacMam BK variants, at 30 µM
[1] = molecular target: Calcium-activated potassium channel subunit alpha-1 (Homo sapiens) + Leucine-rich repeat-containing protein 26 (Homo sapiens) (UniProt Q12791+Q2I0M4); details: U2OS BacMam BK variants, F380Y/Slo1WT/gamma1, at 30 µM
R275C = details: U2OS BacMam BK variants, at 30 µM
R275C/beta1 = details: U2OS BacMam BK variants, at 30 µM
R275C/beta2Delta = details: U2OS BacMam BK variants, at 30 µM
R275C/beta4 = details: U2OS BacMam BK variants, at 30 µM
R275C/Slo1WT/beta2 = details: U2OS BacMam BK variants, at 30 µM

Measured: log fold change Tl+ flux

Sequence of Calcium-activated potassium channel subunit alpha-1 (Homo sapiens) + Leucine-rich repeat-containing protein 26 (Homo sapiens) (Q2I0M4 whole entry, looked up, one chain of several): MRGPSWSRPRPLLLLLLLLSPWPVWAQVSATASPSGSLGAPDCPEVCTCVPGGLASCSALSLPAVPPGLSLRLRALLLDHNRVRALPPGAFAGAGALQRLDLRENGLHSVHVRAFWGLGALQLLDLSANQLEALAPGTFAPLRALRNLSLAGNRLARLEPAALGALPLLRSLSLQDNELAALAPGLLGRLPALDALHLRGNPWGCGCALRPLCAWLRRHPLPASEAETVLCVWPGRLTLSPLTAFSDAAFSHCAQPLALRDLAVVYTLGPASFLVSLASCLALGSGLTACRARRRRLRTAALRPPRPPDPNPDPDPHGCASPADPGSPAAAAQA

NS(=O)(=O)Cc1noc2ccccc12
inactive: F380Y/beta2Delta -0.0343 | F380Y/beta4 -0.0562 | [1] 0.00637 | R275C -0.021 | R275C/beta1 0.0189 | R275C/beta2Delta -0.0477 | R275C/beta4 0.00838 | R275C/Slo1WT/beta2 -0.0027

C[C@@H]1C[C@H]2[C@@H]3CCC4=CC(=O)C=C[C@]4(C)[C@@]3(F)[C@@H](O)C[C@]2(C)[C@H]1C(=O)CO
active: R275C/beta1 0.178
inactive: F380Y/beta2Delta 0.0651 | F380Y/beta4 0.0601 | [1] 0.0369 | R275C -0.061 | R275C/beta2Delta 0.0622 | R275C/beta4 0.0336 | R275C/Slo1WT/beta2 0.0113

CNNCc1ccc(C(=O)NC(C)C)cc1
inactive: F380Y/beta2Delta 0.00407 | F380Y/beta4 -0.0214 | [1] -0.0918 | R275C/beta1 -0.022 | R275C/beta2Delta -0.0281 | R275C/beta4 0.042 | R275C/Slo1WT/beta2 0.0113
active: R275C -0.164

Nc1nc2c(ncn2COC(CO)CO)c(=O)[nH]1
inactive: F380Y/beta2Delta 0.0461 | F380Y/beta4 0.0377 | [1] -0.00437 | R275C 0.0708 | R275C/beta1 -0.0192 | R275C/beta2Delta 0.0472 | R275C/beta4 -0.0224 | R275C/Slo1WT/beta2 -0.00303

CCOc1cc(CC(=O)N[C@@H](CC(C)C)c2ccccc2N2CCCCC2)ccc1C(=O)O
inactive: [1] 0.0882 | R275C -0.00436 | R275C/Slo1WT/beta2 0.0386
active: F380Y/beta2Delta 0.217 | F380Y/beta4 0.297 | R275C/beta1 0.495 | R275C/beta2Delta 0.262 | R275C/beta4 0.161

CC(C)c1nc(CN(C)C(=O)N[C@H](C(=O)N[C@@H](Cc2ccccc2)C[C@H](O)[C@H](Cc2ccccc2)NC(=O)OCc2cncs2)C(C)C)cs1
inactive: R275C/beta1 0.0641 | R275C/beta4 -0.0726 | R275C/Slo1WT/beta2 0.0476
active: F380Y/beta2Delta -0.548 | F380Y/beta4 -0.505 | [1] -0.199 | R275C -0.232 | R275C/beta2Delta -0.208

O=C1N(c2ccccc2)c2ccccc2C1(Cc1ccncc1)Cc1ccncc1
inactive: F380Y/beta2Delta -0.0915 | F380Y/beta4 -0.0921 | [1] -0.0557 | R275C -0.00568 | R275C/beta1 0.0135 | R275C/beta2Delta 0.00649 | R275C/beta4 -0.0197 | R275C/Slo1WT/beta2 -0.0252

CC(c1cc2ccccc2s1)N(O)C(N)=O (stereo not given)
inactive: F380Y/beta2Delta 0.0219 | F380Y/beta4 0.0185 | [1] 0.0287 | R275C 0.00217 | R275C/beta1 0.0284 | R275C/beta2Delta 0.0541 | R275C/beta4 -0.0188 | R275C/Slo1WT/beta2 0.0381

NC(=O)OCC(COC(N)=O)c1ccccc1
inactive: F380Y/beta2Delta 0.0149 | F380Y/beta4 0.0205 | [1] 0.0713 | R275C -0.054 | R275C/beta1 0.0281 | R275C/beta2Delta 0.019 | R275C/beta4 -0.0181 | R275C/Slo1WT/beta2 0.0103

CC[N+](C)(CC)CCOC(=O)C(O)(c1ccccc1)C1CCCCC1 (stereo not given)
active: R275C/Slo1WT/beta2 0.0812
inactive: F380Y/beta2Delta -0.0141 | F380Y/beta4 -0.0257 | [1] 0.0349 | R275C -0.0159 | R275C/beta1 -0.00643 | R275C/beta2Delta 0.0312 | R275C/beta4 0.0157

CC(C)NCC(O)COc1ccc(COCCOC(C)C)cc1 (stereo not given)
inactive: F380Y/beta2Delta 0.00366 | F380Y/beta4 0.0255 | [1] 0.0397 | R275C -0.0696 | R275C/beta1 -0.003 | R275C/beta2Delta -0.0507 | R275C/beta4 0.0137 | R275C/Slo1WT/beta2 0.0109

CC(Oc1c(Cl)cccc1Cl)C1=NCCN1 (stereo not given)
inactive: F380Y/beta2Delta -0.00369 | F380Y/beta4 0.0154 | [1] 0.00177 | R275C -0.0395 | R275C/beta1 0.0393 | R275C/beta2Delta 0.00761 | R275C/beta4 0.0269 | R275C/Slo1WT/beta2 0.0415

COc1cc(C)nc(-n2nc(C)cc2OC)n1
inactive: F380Y/beta2Delta -0.0214 | F380Y/beta4 -0.018 | [1] -0.00579 | R275C 0.031 | R275C/beta1 0.00544 | R275C/beta2Delta 0.0107 | R275C/beta4 -0.0217 | R275C/Slo1WT/beta2 -0.00369

O=C(NCCN1CCOCC1)c1ccc(Cl)cc1
inactive: F380Y/beta2Delta -0.0313 | F380Y/beta4 -0.0725 | [1] -0.000886 | R275C -0.0119 | R275C/beta1 -0.015 | R275C/beta2Delta -0.0276 | R275C/beta4 -0.0049 | R275C/Slo1WT/beta2 -0.0216

CN(C)CC/C=C1/c2ccccc2COc2ccc(CC(=O)O)cc21
inactive: F380Y/beta2Delta 0.053 | F380Y/beta4 0.0784 | [1] 0.00396 | R275C -0.0501 | R275C/beta1 0.0368 | R275C/beta2Delta 0.00503 | R275C/beta4 0.0335 | R275C/Slo1WT/beta2 0.0239

Oc1ccc(C2CNCCc3c2cc(O)c(O)c3Cl)cc1 (stereo not given)
inactive: F380Y/beta2Delta 0.057 | F380Y/beta4 0.0586 | [1] 0.0552 | R275C -0.0214 | R275C/beta1 0.0235 | R275C/beta2Delta 0.0656 | R275C/beta4 0.0211 | R275C/Slo1WT/beta2 0.0233

CN1CCN(C2=Nc3cc(F)ccc3Cc3ccccc32)CC1
inactive: F380Y/beta2Delta 0.0383 | F380Y/beta4 0.075 | [1] -0.0172 | R275C -0.0264 | R275C/beta1 0.0276 | R275C/beta2Delta 0.0198 | R275C/beta4 0.0369 | R275C/Slo1WT/beta2 0.0225

CC(Cc1ccccc1)(NC(=O)CN)c1ccccc1 (stereo not given)
inactive: F380Y/beta2Delta 0.0679 | F380Y/beta4 0.0357 | [1] -0.0139 | R275C 0.0158 | R275C/beta1 0.0479 | R275C/beta2Delta 0.036 | R275C/beta4 0.0184 | R275C/Slo1WT/beta2 -0.037

CC(N)C12CC3CC(CC(C3)C1)C2 (stereo not given)
inactive: F380Y/beta2Delta 0.0577 | F380Y/beta4 0.0485 | [1] 0.0164 | R275C 0.0361 | R275C/beta1 -0.0211 | R275C/beta2Delta 0.0568 | R275C/beta4 0.04 | R275C/Slo1WT/beta2 0.0291

CN(CCOc1ccc(NS(C)(=O)=O)cc1)CCc1ccc(NS(C)(=O)=O)cc1
inactive: F380Y/beta2Delta 0.0285 | F380Y/beta4 0.0111 | [1] -0.0274 | R275C -0.101 | R275C/beta1 0.0214 | R275C/beta2Delta -0.0483 | R275C/beta4 -9.6e-05 | R275C/Slo1WT/beta2 -0.00913

O=C1CCc2ccc(OCCCCN3CCN(c4cccc(Cl)c4Cl)CC3)cc2N1
inactive: F380Y/beta2Delta -0.00576 | F380Y/beta4 0.0383 | [1] -0.0185 | R275C -0.0555 | R275C/beta1 0.056 | R275C/beta2Delta 0.0181 | R275C/beta4 0.0353 | R275C/Slo1WT/beta2 0.0373

COc1cc(C(=O)NC2CCCNC2)cc(OC)c1OC (stereo not given)
inactive: F380Y/beta2Delta -0.0479 | F380Y/beta4 -0.0783 | [1] 0.00703 | R275C -0.0701 | R275C/beta1 -0.0128 | R275C/beta2Delta 0.000824 | R275C/beta4 0.00216 | R275C/Slo1WT/beta2 -0.0186

COC(=O)C1=C(C)NC(C)=C(C(=O)OC(C)C)C1c1cccc2nonc12 (stereo not given)
inactive: F380Y/beta2Delta -0.0966 | [1] 0.00177 | R275C -0.0742 | R275C/beta1 -0.015 | R275C/beta2Delta -0.0967 | R275C/beta4 -0.00531 | R275C/Slo1WT/beta2 -0.0356
active: F380Y/beta4 -0.107

Cc1ncc([N+](=O)[O-])n1CC(O)CCl (stereo not given)
inactive: F380Y/beta2Delta -0.0158 | F380Y/beta4 -0.0171 | [1] -0.013 | R275C 0.00346 | R275C/beta1 -0.0317 | R275C/beta2Delta -0.0154 | R275C/beta4 -0.0435 | R275C/Slo1WT/beta2 -0.016

Cc1ccnc2c1NC(=O)c1cccnc1N2C1CC1
inactive: F380Y/beta2Delta 0.0168 | F380Y/beta4 0.0216 | [1] -0.00356 | R275C -0.0605 | R275C/beta1 -0.00377 | R275C/beta2Delta 0.0164 | R275C/beta4 -0.0208 | R275C/Slo1WT/beta2 -0.00118

COc1cc(C(=O)NS(=O)(=O)c2ccccc2C)ccc1Cc1cn(C)c2ccc(NC(=O)OC3CCCC3)cc12
inactive: R275C -0.0565 | R275C/Slo1WT/beta2 0.0699
active: F380Y/beta2Delta 0.327 | F380Y/beta4 0.428 | [1] 0.314 | R275C/beta1 0.581 | R275C/beta2Delta 0.38 | R275C/beta4 0.546

COc1ccc(CN2CCN(C(c3ccc(F)cc3)c3ccc(F)cc3)CC2)c(OC)c1OC
inactive: F380Y/beta2Delta -0.015 | F380Y/beta4 0.0162 | [1] -0.00669 | R275C -0.0264 | R275C/beta1 -0.0636 | R275C/beta2Delta -0.0699 | R275C/beta4 0.0197 | R275C/Slo1WT/beta2 -0.00919

O=C(CCNNC(=O)c1ccncc1)NCc1ccccc1
inactive: F380Y/beta2Delta -0.0162 | F380Y/beta4 0.0308 | [1] 0.00963 | R275C -0.0947 | R275C/beta1 -0.0338 | R275C/beta2Delta 0.038 | R275C/beta4 0.0195 | R275C/Slo1WT/beta2 0.0406

CCCN1CCCC[C@H]1C(=O)Nc1c(C)cccc1C
inactive: F380Y/beta2Delta 0.0505 | F380Y/beta4 0.0334 | [1] -0.0126 | R275C 0.0086 | R275C/beta1 0.0221 | R275C/beta2Delta 0.0105 | R275C/beta4 0.0113 | R275C/Slo1WT/beta2 0.0315

CCN(CC)CCNC(=O)c1cc(Cl)c(N)cc1OC
inactive: F380Y/beta2Delta -0.0588 | F380Y/beta4 -0.0267 | [1] 0.0156 | R275C 0.0337 | R275C/beta1 -0.0145 | R275C/beta2Delta -0.0122 | R275C/beta4 -0.0991 | R275C/Slo1WT/beta2 -0.0439
